Assay outcomes: PubChem, National Center for Advancing Translational Sciences (NCATS)
The list is not random: actives were taken first. Their share in the collection is about 19%.
ELG1 repair inh: ELG1-dependent DNA repair inhibition | Potency, µM (highest dose often 46.1 µM), without a hit: at the top dose activity change, negative = inhibition, usual class: inhibitors | 2.3% of 330,000 active | AID 504467 | HEK293T ELG1-luciferase reporter, luminescence, 16 h; DNA damage induced by 5-fluorouridine; also: potency is read from the fitted curve at half-maximal effect; nearly all actives have a fitted effect of over 55% in size
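HEK293T cells expressing luciferase-tagged ELG1 (2,000/well) received 5-Fluorouridine plus compound or DMSO for 16 hr at 37 °C. Luciferase was read by ONE-Glo luminescence after 30 min at room temperature.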
HT1080 IDH1KD tx: HT-1080 IDH1 knockdown cell toxicity (counter line) | HT-1080 IDH1 knockdown viability, ATP luminescence, 48 h | Potency, µM (highest dose often 46.1 µM), inactives show at the top dose activity, negative = toxicity, most hits filed as cytotoxic | AID 686971 | 2% of 360,000 active;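 also: potency is read from the fitted curve at half-maximal effect; 0% = DMSO wells and -100% = cell-free medium wells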
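CellTiter-Glo luminescence after 48 h compound exposure at 37 degrees C of IDH1-knockdown HT-1080 cells in 5% FBS RPMI. %Activity scaled between DMSO wells and cell-free media wells, with curves fitted and assigned curve classes.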
IL1B secr inh: inhibitors of inflammasome signaling (IL-1 beta secretion); 4.7% of 360,000 active; THP-1 LPS/ATP IL-1B secretion, AlphaLISA, 16 h; active compounds read low; activity change, % at 57.5 µM; in the data active = activity change below about -50%; inconclusive = mostly about -30% to -49%
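Secreted IL-1B measured by AlphaLISA bead assay after 16 h compound exposure of THP-1 cells; compounds (final up to 57.5 uM) added 1 h before LPS (250 ng/mL) and ATP (1.25 mM) stimulation; lower signal means less secretion.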
DT40 TDP1 CPT: DT40-hTDP1 cell growth loss with CPT; AID 686979; 12% of 420,000 active; Potency, µM (titrated, usually from 46.2 µM), without a hit: at the top dose activity change, negative = growth inhibition, hits mostly inhibitors; chicken DT40 Tdp1-/-;hTDP1 cells + 20 nM CPT, ATP luminescence, 48 h; also: potency is read from the fitted curve at half-maximal effect; nearly all actives have a fitted effect of over 55% in size
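Chicken DT40 Tdp1-/- cells complemented with human TDP1, 400 cells/well, exposed to compounds plus 20 nM camptothecin for at least 48 h at 37 C; viability read as ATP content by CellTiter-Glo luminescence.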
HT1080-NT tox: kills 2HG-producing HT-1080-NT fibrosarcoma cells; HT-1080-NT fibrosarcoma viability, CellTiter-Glo ATP luminescence, 48 h; Potency, µM (top dose mostly 46.1 µM), for the others: at the highest dose activity, negative = less viability, most hits filed as cytotoxic; 1.6% of 360,000 active; AID 686970;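 also: NT is the 2HG producing partner of a matched IDH1 knockdown line; potency is read from the fitted curve at half-maximal effect; 0% = DMSO-treated cells and -100% = media-only wells without cells; nearly all actives have a fitted effect of over 55% in size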
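Fibrosarcoma NT cells, 750 per well in 5% FBS RPMI, were exposed to compound for 48 hours. Viability: CellTiter-Glo luminescence.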
TDP1 cell noCPT: qHTS for Inhibitors of human tyrosyl-DNA phosphodiesterase 1 (TDP1): qHTS in cells in absence of CPT; DT40 Tdp1-/- hTDP1 cells, no CPT, ATP luminescence, 48 h; 15% of 420,000 active; AID 686978, 2013; Potency, µM (titrated, usually from 46.2 µM), for inactives: top-dose activity change, negative = growth inhibition, hits mostly inhibitors; also: potency is read from the fitted curve at half-maximal effect; nearly all actives have a fitted effect of over 55% in size
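Stably hTDP1-transfected Tdp1-null chicken DT40 cells were treated with library compounds minus camptothecin and grown for at least 48 hr at 37 °C, after which cellular ATP was quantified by luminescence.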
* hit, by the source's call; ? = inconclusive; / = not tested or not shown; [ ] = remark or other dose. Unless noted, calls follow the shape of the dose curve; as a rule, active = well fitted curve in the direction sought with a large enough effect; inconclusive = small, poorly fitted or top-dose-only effect, or another doubt; inactive = no such curve, though single readings can be large; an effect the other way counts as inactive or inconclusive. Unless noted, % is scaled to controls: 0 for no effect and ±100 for the full control effect.

SMILES	ELG1 repair inh	HT1080 IDH1KD tx	IL1B secr inh	DT40 TDP1 CPT	HT1080-NT tox	TDP1 cell noCPT
CCCOc1ccc(NC(=O)CC2C(=O)N(CC)C(=S)N2CCCN2CCN(Cc3ccccc3)CC2)cc1 (stereo not given)	?	16.4µM*	-99.9*	14.6µM*	16.4µM*	14.6µM*
CCCc1nc2oc3cc(OC)ccc3c(=O)c2c(=O)n1Cc1ccco1	-11.2%	7.8%	-5.0	0.3%	6.7%	?
Cc1ccnc2nc(C(=O)OCC(=O)NC3CCCC(C)C3C)nn12 (stereo not given)	8.2%	?	-8.1	-19.9%	-23.7%	1.46µM*
CCN1C(=O)[C@H]2[C@@H](c3ccc(-c4cc(C(C)=O)cs4)cc3)N[C@@](Cc3ccccc3)(C(=O)OC)[C@H]2C1=O	15.9%	15.1%	7.8	?	7.6%	?
CCOC(=O)C1=CCN(S(=O)(=O)c2ccccc2C)C1c1ccc(Cl)cc1 (stereo not given)	/	?	7.6	?	?	14.6µM*
CCC(C)NC(=O)CCn1c(=O)c2cccn2c2ccc(F)cc21 (stereo not given)	-3.7%	20.9%	-10.0	0.7%	11.4%	-29.6%
COc1ccc(OC)c(/C=N/Nc2nncn2/N=C/c2cc(OC)ccc2OC)c1	?	14.6µM*	?	8.2µM*	?	7.31µM*
O=C(CC1C(=O)NCCN1CC(c1ccccc1)c1ccccc1)NC1CC1 (stereo not given)	-1.3%	2.6%	2.0	-15.9%	11.4%	-5.1%
O=c1[nH]nc(CNc2ccc(C(F)(F)F)cc2)c2ccccc12	14.3%	-6.6%	27.5	11.6µM*	11.6%	14.6µM*
O=C(Cn1c(=O)nc(-c2ccccc2)c2cc(Cl)ccc21)N1CCN(c2ccccc2F)CC1	/	/	/	?	/	-21.8%
COc1cc(-c2cnc3c(NC=O)cc(-c4ccccc4)cn23)cc(OC)c1OC	/	?	138.8	0.0092µM*	?	0.0461µM*
Nc1[nH]c2cc([N+](=O)[O-])ccc2c1-c1ccccn1	-14.4%	?	-11.3	14.6µM*	-10.5%	?
O=S1(=O)CCOCCCN1Cc1ccc(Cl)cc1	-27.8%	4.3%	12.9	5.2%	6.3%	?
CCCCn1c(=O)[nH]c(=O)c2c1nc(-c1ccc(OCCC)c(OCC)c1)n2CCOC	6.51µM*	-16.8%	33.8	4.3%	-6.3%	?
COC(=O)[C@@H]1C[C@H](NC(=O)c2cc(C(F)(F)F)ccc2Cl)CN1Cc1cccc(O)c1	/	/	/	2.3%[9.04 µM]	/	-12.3%
CCCc1nnc(NC(=O)c2cc(=O)c3ccccc3o2)s1	/	/	/	-17.1%	/	-10.0%
COc1ccccc1CNC(=O)c1cn(C)c2ccc(S(=O)(=O)N3CCCC3)cc2c1=O	-16.3%	3.7%	13.7	?	-1.9%	?
Fc1ccc2[nH]c3c(N4CCc5ccccc5C4)ncnc3c2c1	1.3µM*	2.59µM*	?	1.84µM*	10.3µM*	1.84µM*
Cc1[nH]n(-c2ccc(Cl)cc2)c(=O)c1N=Nc1cccnc1	?	13.9%	13.7	18.4µM*	16.7%	16.4µM*
COc1ccc(-c2nnc(C)c3nocc23)cc1	2.2%	-5.3%	1.9	?	-0.1%	?
COc1ccccc1NC(=O)CSC1=Nc2ccccc2C2=NC(Cc3ccccc3)C(=O)N12 (stereo not given)	/	/	/	23.1µM*	/	?
COc1cnn(-c2ccc(C)cc2)c(=O)c1Cl	?	0.9%	-0.2	-8.3%	6.1%	-25.8%
Cc1cc(C)cc(NC(=O)CC(C)n2nc(C)cc2C)c1 (stereo not given)	/	/	/	20.6µM*	/	?
CCCOc1ccc(C(=O)NNC(=S)NC(=O)CC)cc1	?	10µM*	55.1	4.61µM*	?	2.59µM*
CCOC(=O)c1cccc(NC(=O)c2cc3cc4ccc(C)cc4nc3s2)c1	/	/	/	14.6µM*	/	14.6µM*
SMILES	ELG1 repair inh	HT1080 IDH1KD tx	IL1B secr inh	DT40 TDP1 CPT	HT1080-NT tox	TDP1 cell noCPT
O=C1NN(c2ccccc2)C(=O)/C1=C/c1ccc(-c2ccc(Cl)c(C(=O)O)c2)o1	11.0%	-7.5%	46.6	2.4%	-12.8%	-0.6%
N#CCC(=O)Nc1ccc(C(=O)NNC(=S)NC2CCCCC2)cc1	5.7%	-0.3%	8.5	0.3%	2.9%	-10.7%
COc1ccc(/C=C/C(=O)c2ccc([N+](=O)[O-])o2)cc1	?	18.4µM*	-13.5	2.31µM*	?	2.59µM*
CCOC(=O)c1cc(C)sc1NC(=O)CSC1=NCCS1	-19.5%	-3.3%	-61.0*	?	-11.8%	-25.5%
CCOC(=O)N1CCC(NC(=O)c2cnn(-c3ccc(F)cc3F)c2C2CCN(C(=O)OC(C)(C)C)CC2)CC1	/	/	/	5.2%	/	-19.9%
COc1cc2cc(CN(CCN3CCCC3)C(=O)Nc3ccc(F)cc3)c(=O)[nH]c2cc1OC	-3.4%	1.2%	?	?	-1.6%	?
Cc1noc(C)c1C(=O)N1CCN(S(=O)(=O)c2cccc(Cl)c2Cl)CC1	0.0%	-0.1%	10.2	-1.1%	4.8%	-17.3%
CCCS(=O)(=O)NC(=O)C1(C)CCCN(C(=O)c2ccc(SC(F)(F)F)cc2)C1 (stereo not given)	/	1.3%	55.0	2.6%	22.4%	2.2%
COc1ccc(S(=O)(=O)Nc2cc3c4c(c2)CCN4C(=O)CC3)cc1OC	6.4%	-9.8%	19.8	-3.5%	-11.9%	-20.0%
Cc1ccc(CNC(=O)Cc2csc(Nc3nc(=S)[nH]c4ccccc34)n2)cc1	-0.5%	/	/	/	/	/
C/C(=N\NC(=O)COc1ccc(C(C)(C)C)cc1)c1ccc2c(c1)OCCO2	21.5%	19.2%	11.5	16.4µM*	5.5%	25.9µM*
CCOC(=O)CSC1=NC(=O)CS1	1.7%	-2.0%	-13.9	10.3µM*	-1.9%	?
O=S(=O)(Nc1ccccc1N1CCCC1)c1ccccc1C(F)(F)F	/	-3.5%	36.0	20.6µM*	1.2%	20.6µM*
